The whole screen tested about 310,000 compounds, of which about 14,000 (4.5%) showed an effect of 50% or more. The effect is printed as a negative number. This excerpt belongs to a sample that is enriched for strong results.
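Further: peak tail current of the secondary pulse compared with the same well before compound.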

Chain of human ether-à-go-go-related gene (hERG) potassium channel (Q12809 whole entry, looked up): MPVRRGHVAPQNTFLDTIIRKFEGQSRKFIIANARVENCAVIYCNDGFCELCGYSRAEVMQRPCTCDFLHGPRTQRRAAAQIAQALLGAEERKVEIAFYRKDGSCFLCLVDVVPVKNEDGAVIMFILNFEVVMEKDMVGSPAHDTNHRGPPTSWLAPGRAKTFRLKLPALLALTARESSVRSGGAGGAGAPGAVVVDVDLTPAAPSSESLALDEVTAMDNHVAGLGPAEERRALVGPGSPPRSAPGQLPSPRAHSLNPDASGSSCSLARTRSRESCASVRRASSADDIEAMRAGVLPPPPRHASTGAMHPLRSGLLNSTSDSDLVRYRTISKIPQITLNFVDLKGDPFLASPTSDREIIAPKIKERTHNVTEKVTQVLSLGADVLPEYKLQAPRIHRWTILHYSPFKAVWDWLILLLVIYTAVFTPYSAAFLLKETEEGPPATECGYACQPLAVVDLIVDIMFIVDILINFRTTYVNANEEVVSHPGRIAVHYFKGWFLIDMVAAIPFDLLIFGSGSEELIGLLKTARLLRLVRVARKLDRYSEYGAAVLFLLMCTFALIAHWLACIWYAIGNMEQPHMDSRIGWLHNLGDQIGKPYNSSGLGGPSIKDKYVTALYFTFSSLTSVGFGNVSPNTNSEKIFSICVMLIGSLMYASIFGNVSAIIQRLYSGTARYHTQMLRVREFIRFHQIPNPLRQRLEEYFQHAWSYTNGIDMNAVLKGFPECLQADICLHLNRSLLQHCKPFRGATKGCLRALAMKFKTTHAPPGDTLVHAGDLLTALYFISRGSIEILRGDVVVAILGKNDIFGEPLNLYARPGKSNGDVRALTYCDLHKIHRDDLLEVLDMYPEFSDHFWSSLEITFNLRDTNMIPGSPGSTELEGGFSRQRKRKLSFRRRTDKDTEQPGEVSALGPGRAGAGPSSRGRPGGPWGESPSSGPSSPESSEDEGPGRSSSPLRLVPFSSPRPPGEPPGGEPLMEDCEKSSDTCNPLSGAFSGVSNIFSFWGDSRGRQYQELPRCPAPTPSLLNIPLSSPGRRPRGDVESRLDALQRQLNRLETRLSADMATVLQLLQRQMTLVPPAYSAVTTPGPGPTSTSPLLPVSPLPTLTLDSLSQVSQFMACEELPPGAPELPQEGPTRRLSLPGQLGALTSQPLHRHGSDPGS

The test concerns the target human ether-à-go-go-related gene (hERG) potassium channel (human, UniProt Q12809). Description: primary screen, population patch clamp on CHO cells stably expressing hERG; higher = less effect of the substance.
In the case of `CN(C)S(=O)(=O)c1cccc(NC(=O)c2cccc(S(=O)(=O)N3CCCCC3)c2)c1`, the “hERG current change (%, negative = inhibition) at 10uM” value amounted to -27.9%. Take `O=C(c1cccs1)N(CCN1CCCCC1)CC1CCCN(C2CCCC2)C1` (stereo not shown): the “hERG current change (%, negative = inhibition) at 10uM” value is 1.03%.

For the compound `Cn1c(=O)oc2cc(S(=O)(=O)NC3CCN(Cc4ccccc4)CC3)ccc21`, the “hERG current change (%, negative = inhibition) at 10uM” value was found to be -36.4%.

Turning to `COc1ccccc1CCN1CCCC(CN(C)C(=O)c2ccoc2)C1` (stereo not shown), the “hERG current change (%, negative = inhibition) at 10uM” value is -51.2%. `CCCN1CCC(=O)N([C@H](CSc2ccccc2)c2ccccc2)CC1`: the “hERG current change (%, negative = inhibition) at 10uM” value is recorded as -77.2%.

In the case of `CCCC(=O)Nc1ccc(C(=O)NNC(=O)c2cccs2)cc1`, the “hERG current change (%, negative = inhibition) at 10uM” value is 12.2%. `Cc1cc(NC(=O)c2cccc3c2C(=O)N(C2CCCCC2)C3)ccc1Br`: the “hERG current change (%, negative = inhibition) at 10uM” value was found to be 13%.

In the case of `Cc1[nH]n(-c2ccccc2)c(=O)c1N=Nc1cccc(C(=O)O)c1`, the “hERG current change (%, negative = inhibition) at 10uM” value is 23.1%. For the compound `COc1ccc2[nH]c3c(NCCCOC(C)C)ncnc3c2c1`, the “hERG current change (%, negative = inhibition) at 10uM” value stood at 9.68%. The value for `O=[N+]([O-])c1ccc(-c2cc(-c3ccc(Cl)cc3)n[nH]2)cc1` was -4.49%. The value for `CC1CN(S(=O)(=O)c2ccc(C(=O)Nc3sccc3C(N)=O)cc2)CC(C)O1` (stereo not shown) was -10.8%; that for `Cc1ccccc1C(=O)Nc1ccc2c(c1)OCCO2` was 6.96%.

With `Cc1cccc(NC(=O)COc2coc(CN3CCc4ccccc4C3)cc2=O)c1`, the “hERG current change (%, negative = inhibition) at 10uM” value is -8.19%. On to `Cc1ccc2nc(NC(=O)c3ccc(Br)o3)sc2c1`, for which the “hERG current change (%, negative = inhibition) at 10uM” value was 20.6%. The value for `NC(=O)c1ccc(CN2CCC(Cc3ccccc3)CC2)cc1` was -57.1%. As for `Cc1ccc(CN2CCC(n3nccc3NC(=O)c3ccccc3C)CC2)o1`, the “hERG current change (%, negative = inhibition) at 10uM” value was -25.9%. The value for `N#CCCn1cc(C(=O)O)c(-c2cc3ccccc3o2)n1` was 24.6%; that for `O=c1c2ccccc2ncn1-c1ccc([N+](=O)[O-])c(C(F)(F)F)c1` was -3.74%. As for `COc1ccc(CNC2CCN(Cc3ccccc3)CC2)cc1`, the “hERG current change (%, negative = inhibition) at 10uM” value is recorded as -54.2%. The result for `Cc1sc2nc(CN3CCCC3)nc(N3CCN(S(=O)(=O)c4ccccc4)CC3)c2c1C` reads -67%.

For the compound `CC(C)CN(C(=O)Cn1c(C(F)(F)F)nc2ccccc21)C1CCS(=O)(=O)C1` (stereo not shown), the “hERG current change (%, negative = inhibition) at 10uM” value is listed as -9.53%. The value for `COc1ccc(C(C(N)=O)c2ncc(C(F)(F)F)cc2Cl)cc1` (stereo not shown) was 4.78%; that for `CCn1cc(C(=O)N2CCCC(N3CCN(c4cccc(C(F)(F)F)c4)CC3)C2)cn1` (stereo not shown) was -29.2%. The result for `CCOC(=O)C1=C(c2ccccc2)NC(=S)NC1c1ccc(Cl)cc1` (stereo not shown) reads 0.162%; that for `O=C(c1ccco1)N1CCN(C(=O)c2ccc(CS(=O)c3cccc(Cl)c3)o2)CC1` (stereo not shown), -14%; that for `N#CC1=C(N)SC(N)=C(C#N)C1CCc1ccccc1`, 26.4%.

With `CCn1c(COc2ccc(=O)n(-c3ccccc3)n2)nnc1SCc1ccccc1`, the “hERG current change (%, negative = inhibition) at 10uM” value is reported as -48.2%. The result for `O=C(CNC(=O)c1cccc(OC(F)F)c1)OCc1cc(=O)n2cc(Br)ccc2n1` reads -55.2%; that for `CN1CCN(C(=O)C2=C[C@@H](C3CC3)C[C@@H](OCc3ccc(CO)cc3)O2)CC1`, 16.5%.

`Cc1ccc(S(=O)(=O)N2CCN(C(=O)c3ccccc3)CC2)cc1`: the “hERG current change (%, negative = inhibition) at 10uM” value was -31%. Regarding `CN(C)CCCN(C(=O)c1cc2ccccc2oc1=O)c1nc2c(F)cccc2s1.Cl`, the “hERG current change (%, negative = inhibition) at 10uM” value is listed as -41.1%. The value for `Cc1ccc(S(=O)(=O)NC(=O)N(C)C2CCCCC2)cc1` was 9.07%; that for `CN(C)CCCNC(=O)c1cc(C(=O)c2cccc(Cl)c2Cl)c[nH]1` was -51%; that for `CCn1cc(CNC(=O)c2ccc3nc(Cc4ccc(OC)cc4)oc3c2)cn1` was 6.8%. Regarding `COc1ccc(/C(N)=C/C(=O)C(C)(C)C)cc1`, the “hERG current change (%, negative = inhibition) at 10uM” value is given as -5.64%. With `CCOC(=O)c1c(C)n(-c2ccc(C)cc2)c2ccc(O)c(CN(C)C)c12.Cl`, the “hERG current change (%, negative = inhibition) at 10uM” value is given as -74.2%. Turning to `CC(/C=N/NC(=O)c1ccc(Cn2cc([N+](=O)[O-])cn2)o1)=C\c1ccccc1`, the “hERG current change (%, negative = inhibition) at 10uM” value is listed as -5.3%. For `Cc1ccc(S(=O)(=O)CC(=O)Nc2nc(-c3ccccc3)cs2)cc1`, the “hERG current change (%, negative = inhibition) at 10uM” value was -38%. With `COc1cccc(C(=O)N(Cc2ccccc2)Cc2cc3cc4c(cc3[nH]c2=O)OCCO4)c1`, the “hERG current change (%, negative = inhibition) at 10uM” value was found to be -25.3%. In the case of `O=c1oc2ccc(Cl)cc2cc1-c1ccccc1`, the “hERG current change (%, negative = inhibition) at 10uM” value stood at 22.4%. The value for `CC1=CC(C)C2(COC(=O)Nc3ccccc3)COC(C)C1C2C` (stereo not shown) was -3.03%. On to `Cc1onc(-c2c(F)cccc2Cl)c1C(=O)OCC(=O)NCc1ccco1`, for which the “hERG current change (%, negative = inhibition) at 10uM” value came to 5.77%. The value for `COC(=O)CN1C(=O)COc2ccc(S(=O)(=O)N3CCCCCC3)cc21` was -7.44%.
